Compound activity as filed in PubChem BioAssay.
Cruzain inh Det = inhibitors of Trypanosoma cruzi cruzain with detergent; Potency, µM, most hits filed as inhibitors; purified cruzain, Z-FR-AMC fluorescence, 0.01% Triton; hit rate 0.43% among 200,000; further: nearly all actives have a fitted effect of over 40% in size
Target sequence (P25779 123-467 limits assumed): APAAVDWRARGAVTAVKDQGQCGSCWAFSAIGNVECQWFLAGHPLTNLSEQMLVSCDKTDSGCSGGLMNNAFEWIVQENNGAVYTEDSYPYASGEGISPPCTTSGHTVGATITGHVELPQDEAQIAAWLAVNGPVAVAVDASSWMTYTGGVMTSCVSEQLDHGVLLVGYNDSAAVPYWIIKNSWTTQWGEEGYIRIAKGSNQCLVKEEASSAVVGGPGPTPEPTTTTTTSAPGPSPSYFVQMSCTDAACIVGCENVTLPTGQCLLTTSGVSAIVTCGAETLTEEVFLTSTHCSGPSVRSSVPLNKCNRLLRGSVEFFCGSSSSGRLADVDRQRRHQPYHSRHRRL
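Enzyme 1.5 nM, Z-FR-AMC 2 uM, NaOAc 100 mM pH 5.5, DTT 5 mM, Triton X-100 0.01%; 15 min RT compound preincubation; kinetic ex360/em450, 60 s delta.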
Cruzain noTriton = blocks cruzain activity in detergent-free assay. Potency, µM, usual class: inhibitors. hit rate 2.3% among 200,000. purified cruzain, Z-FR-AMC fluorescence, no detergent; further: nearly all actives have a fitted effect of over 40% in size
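Detergent-free condition (0.00005% Triton X-100) in acetate buffer pH 5.5 with DTT. 1.5 nM enzyme and compound were pre-mixed 15 min, then 2 uM Z-FR-AMC substrate added; reaction progress from fluorescence change between first and third reads (60 s).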
Large screens that a line does not name were inactive. Hits are enriched below; roughly 2.5% of the tested compounds scored in any of these assays. The call rests on the fitted dose curve; in most records, active means well fitted curve in the direction sought with a large enough effect; inconclusive means small, poorly fitted or top-dose-only effect, or another doubt; inactive means no such curve, though single readings can be large; an effect the other way counts as inactive or inconclusive.

O=C(/C=C1\SC(=O)N(CC(=O)Nc2ccc(F)cc2)C1=O)Nc1ccc(Cl)cc1	Cruzain noTriton 25µM
COc1cccc(Nc2sc(C(=O)c3ccc(F)cc3)c(N)c2C(=O)NCc2ccc(Cl)cc2)c1	none
CCOC(=O)CCc1c(C)c2ccc(OCc3ccc([N+](=O)[O-])cc3)cc2oc1=O	Cruzain noTriton 10µM
Cn1c(=O)c2sccc2n2c(CCC(=O)N3CCN(c4ccc(F)cc4)CC3)nnc12	none
CCNc1ncc2nc(-c3cccs3)c(=O)n(C)c2n1	none
CCOc1ccc(CNC(=O)C2CCN(c3nc4ccccc4nc3C(F)(F)F)CC2)cc1OC	none
O=C1c2ccccc2C(=O)C12OC(c1ccccc1)C1(C(=O)c3ccccc3C1=O)C2c1cccc([N+](=O)[O-])c1 (stereo unspecified)	Cruzain noTriton 7.9µM
CCOc1ccccc1NC1(c2ccccc2)C(=O)c2ccccc2C1=O	Cruzain noTriton inconclusive
Cc1ccc(-c2nnc(SCC(=O)Nc3sc(C)c(C)c3C#N)n2C)cc1	Cruzain noTriton inconclusive
Cn1cccc1/C=C1\C(=O)NC(=O)N(CCC2=CCCCC2)C1=O	Cruzain noTriton 20µM
Cc1ccc(-c2nnn3c2nc(NCc2ccc4c(c2)OCO4)c2ccccc23)cc1	none
CC(C)CC(C(=O)Nc1oc(-c2ccco2)c(-c2ccco2)c1C#N)N1C(=O)c2ccccc2C1=O (stereo unspecified)	Cruzain noTriton 31.6µM
COc1ccc(CCC(=O)N2CCc3c([nH]c4ccccc34)C2c2ccc(F)cc2)cc1 (stereo unspecified)	Cruzain noTriton inconclusive
CC1CCC/C(=N\NC(=S)Nc2ccccc2)C1 (stereo unspecified)	Cruzain inh Det 14µM
Cc1nc(NCc2ccccc2)c2nc(-c3ccccc3)n(CC(C)(C)CN(C)C)c2n1	none
CC1CN(C(=O)N2CCC(C(=O)NC3CCCCCC3)CC2)c2cc(Cl)ccc2O1 (stereo unspecified)	none
CC(=O)c1ccc(NC(=O)c2c3c(nc4ccccc24)C(=O)N(C2CCCCC2)C3)cc1	none
COc1cc(-c2noc(-c3ccc(NCc4cccnc4)c([N+](=O)[O-])c3)n2)cc(OC)c1OC	Cruzain noTriton inconclusive
CC(=O)C1=C(c2ccc(F)cc2)N(C(C)=O)n2c(nnc2C2CCCCC2)S1	none
O=C(Nc1nc2n(n1)C(c1ccc(F)cc1)C=C(c1ccc(Cl)cc1)N2)c1ccc([N+](=O)[O-])cc1 (stereo unspecified)	none
CCCC(=O)Nc1ccc(Cl)c(NC(=S)NC(=O)c2cc3ccccc3o2)c1	Cruzain noTriton 5.01µM
Cc1ccc(-c2c(C(=O)N3CCN(c4cccc(C)c4)C(C)C3)oc(=O)c3ccccc23)cc1 (stereo unspecified)	none
Cc1c(-c2ccccc2)n(-c2ccccc2O)c2nc3c(c(=O)n(C)c(=O)n3C)n12	none
Cc1cccc(OCC(=O)N(Cc2ccc(C(C)(C)C)cc2)Cc2ccco2)c1	none
CC1CCc2sc(NC(=S)NC(=O)c3ccccc3)c(C#N)c2C1 (stereo unspecified)	Cruzain noTriton 25µM
Cc1cc(C)cc(NC2=CC(c3cccc(F)c3)N(c3cc(C)cc(C)c3)C2=O)c1 (stereo unspecified)	none
Cc1ccc2nc(-c3ccc(NC(=O)CSc4ccccc4)cc3)[nH]c2c1	Cruzain inh Det 10µM, Cruzain noTriton inconclusive
CCOc1ccc(-c2cc(CCCC(=O)NCCc3ccc(SC)cc3)no2)cc1	none
CCCCN(CCCC)S(=O)(=O)c1ccc(NC(=O)c2c(-c3ccccc3)noc2C)cc1	none
O=C(NCc1ccccc1Cl)c1cc2c(s1)-c1ccccc1SC2	Cruzain noTriton 25µM
COc1ccc2cc(C(=O)CCC(=O)O)ccc2c1	none
Cc1oc(C)c2c(=O)cc(-c3ccc4c(c3)OCO4)cc(OC(=O)c3cccc(Br)c3)c12	Cruzain noTriton 25µM
COc1ccc(Cn2c(O)c(C=Nc3ccc(O)cc3)c3ccccc3c2=O)cc1	Cruzain noTriton 25.1µM
COc1ccc(NC(=O)C(Cc2ccccc2)NS(=O)(=O)c2ccc(Br)s2)cc1OC (stereo unspecified)	none
[ClH+][Cu][ClH+].[Cu].[OH2+]c1ccc2ccccc2c1CN1CCCCC1.[OH2+]c1ccc2ccccc2c1CN1CCCCC1	none
CC(=O)Nc1ccc(NC(=O)CCc2nc3cccnc3n2Cc2cccs2)cc1	none
Cc1ccc(NC(=S)N(Cc2cccs2)Cc2cc3cc(C)cc(C)c3[nH]c2=O)cc1	Cruzain noTriton 25µM
O=C(Nc1ccc(O)c(-c2nc3ccccc3o2)c1)c1ccco1	none
O=C(CSc1ccccc1)Nc1ccc(-c2nc3ccccc3[nH]2)cc1	Cruzain noTriton inconclusive
O=C(NCc1nc2ncc(Br)cc2[nH]1)c1ccccc1	none
Cc1ccc(C(c2nnnn2C2CCCCC2)N2CCc3ccccc32)cc1 (stereo unspecified)	Cruzain noTriton 25µM
CCC(=O)Nc1nnc(SCC(=O)c2ccc3c(c2)Cc2ccccc2-3)s1	Cruzain noTriton 20µM
COc1cc(C(=O)Nc2ccc(-c3cc(C(F)(F)F)nn3-c3ccccc3)cc2)cc(OC)c1OC	Cruzain noTriton inconclusive
O=S(=O)(NCc1ccccc1)c1ccc(S(=O)(=O)N2CCCCC2)cc1	Cruzain noTriton inconclusive
COc1cccc(O)c1O	none
N#CSCSC#N	none
O=C(Nc1ccc(NC(=O)c2cc3ccccc3o2)cc1)c1ccccc1	Cruzain noTriton 3.16µM
COc1ccc(NC(=O)c2c(Nc3ccccc3)sc(C(=O)c3ccc(F)cc3)c2N)cc1	Cruzain noTriton 10µM
COc1ccc(C(=O)COC(=O)C(Cc2c[nH]c3ccccc23)NC(=O)c2ccc(C(C)(C)C)cc2)cc1 (stereo unspecified)	Cruzain noTriton 12.6µM
CC1=NN(c2ccccc2)C(=O)/C1=C/c1c(O)n(-c2ccc(F)c(Cl)c2)[nH]c1=O	Cruzain inh Det 22µM
CCC(C)NC(=O)C1CCN(C(=O)c2cc3sccc3n2Cc2ccc(Cl)cc2)CC1 (stereo unspecified)	none
CCOc1ccc(N(CC)C(=O)Cn2cnc3sc(C)c(S(=O)(=O)N4CCN(c5ncccn5)CC4)c3c2=O)cc1	none
Cc1c(C(=O)NCC2COc3ccccc3O2)oc2ccc(S(=O)(=O)N3CC(C)CC(C)C3)cc12 (stereo unspecified)	Cruzain noTriton 20µM
CC(=O)NCCC(=O)Nc1nc(-c2cccs2)c(-c2cccs2)s1	Cruzain noTriton inconclusive
Cc1cccc(OCCOc2ccc(/C=N/NC(=O)Cc3nnc(N)s3)cc2)c1	Cruzain noTriton 5µM
O=C(/C=C1\SC(=O)N(CC(=O)Nc2ccc(Cl)cc2)C1=O)Nc1ccc(F)cc1	Cruzain noTriton inconclusive
COc1ccc(C(=O)Oc2cc(-c3ccc(OC)c(OC)c3)cc(=O)c3c(C)oc(C)c23)cc1	none
COc1cccc(Nc2sc(C(=O)c3ccc(Cl)cc3)c(N)c2C(=O)NCc2ccc(C)cc2)c1	Cruzain noTriton inconclusive
COc1ccc(C(=N/O)/C(=N/O)c2ccc(OC)cc2)cc1	none
CCOc1ccccc1NC(=O)C1CCN(S(=O)(=O)c2ccc3[nH]c4c(c3c2)CCCCC4)CC1	Cruzain noTriton 12.6µM
CC(=O)c1ccc(N2C(=O)N(Cc3cccc(C(F)(F)F)c3)c3ccccc3S2(=O)=O)cc1	none
CCc1ccc(OCCSc2nc(-c3cccc(C)c3)nc3cc(=O)[nH]n23)cc1	none
COc1cc(-c2noc(CCC(=O)Nc3cc(C)ccc3C)n2)cc(OC)c1OC	Cruzain noTriton inconclusive
O=C(/C=C\c1ccc2c(c1)OCO2)Nc1nnc(SCC(=O)OCc2ccccc2)s1	Cruzain noTriton 5.01µM
Cc1cc(C)c2[nH]c(=O)c(CN(Cc3cccs3)C(=S)NCc3ccco3)cc2c1	Cruzain noTriton inconclusive
CC1CCc2sc(C(=O)Nc3nnc(SCc4ccc(F)cc4)s3)cc2C1 (stereo unspecified)	Cruzain noTriton 10µM
Cc1cc(SCC(=O)N2CCC(c3noc4ccc(F)cc34)CC2)nc2ccccc12	none
Oc1cc2c(cc1O)[C@@H]1c3ccc(O)c(O)c3OC[C@]1(O)C2	none
CC(C)=C[C@H]1[C@@H](COC(=O)c2ccccc2Cl)C1(C)C	none
Cc1ccc(C(=O)n2nc(C)c(S(=O)(=O)N3CCCCCC3)c2C)cc1	none
COc1ccc(-c2noc(-c3ccc(N4CCC(C)CC4)c([N+](=O)[O-])c3)n2)cc1OC	Cruzain noTriton 20µM
